Data from PubChem BioAssay AID1259418 (Broad Institute, 2018).
The campaign covered roughly 3,400 compounds. About 840 (25%) were called active. Inconclusive results (about 11%) are left out.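 How the source made its calls: active means fitted half-maximal concentration of signal decrease at or below twice the sample's top tested concentration; inconclusive means flat curve between -70 and -30 percent, or poor fit; inactive means flat within 30 percent, signal rise, or potency above limit.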 Not all results are given here. Entries with a potency or affinity are not part of this list.

Assay: inhibitors of Toxoplasma growth in IFN-γ-primed HeLa – cell-based, ME49Luc, luciferase, 72 h, dose response (AID 1259418)
Conditions: T. gondii ME49Luc in IFN-y HeLa, hits give low values, -100% = high-dose IFN-γ control wells; at 19.5 µM unless noted

With `CN1[C@H](CO)[C@@H]2c3ccccc3N(C(=O)C3CCCCC3)C[C@@H]21` as the compound, how does the max activity read?
Its max activity is 65.5% (inactive).

For `CCN1Cc2c(C(=O)Nc3ccc(C)cc3)ncn2-c2ccccc2S1(=O)=O`, which max activity is on record?
The max activity was 5.65% (inactive).

Which max activity does the source give for `CC(C)n1c(C(=O)Nc2cccc(F)c2)nc2c1CCN(Cc1ccccc1)C2` here?
Its max activity is 12.5% (inactive).

For `COc1ccc(CC(=O)N2CCC3(CC2)Nc2ccc(C)c(C)c2-n2cccc23)cc1OC`, which max activity is on record?
The max activity was 11.1% [at 0.68 µM] (inactive).

Which max activity does the source give for `Cc1ccc(C)c(-c2coc(-c3ccc(NC(=O)Nc4ccccc4)cc3)n2)c1` here?
The max activity was 17.8% [at 0.16 µM] (inactive).

With `CCOCC1CC2(CCN(C(=O)COc3ccc(C)cc3)CC2)CO1` (stereo unspecified) as the compound, how does the max activity read?
Its max activity is 14.2% (inactive).

For `O=C(CC1N=C2c3ccccc3N=C(SCc3cc(=O)n4cc(Cl)ccc4n3)N2C1=O)NC1CCCCC1` (stereo unspecified), which max activity is on record?
Its max activity is 36.6% [at 10 µM] (inactive).

With `FC(F)(F)c1cccc(N2CCN(c3nc(-c4ccc(Cl)cc4)nc4ccccc34)CC2)c1` as the compound, how does the max activity read?
The max activity was -11.2% [at 0.16 µM] (inactive).

Which max activity does the source give for `CCc1ccccc1NC(=O)N1CCN(Cc2nc(-c3cccc(Cl)c3)oc2C)CC1` here?
The max activity was 17.6% [at 10 µM] (inactive).

Which max activity does the source give for `Cc1ccc(Cl)cc1NC(=O)N1CCN(Cc2nc(-c3cccc(Cl)c3)oc2C)CC1` here?
Its max activity is 11.1% [at 10 µM] (inactive).

Which max activity does the source give for `Cc1cccc(NC(=O)N2CCN(Cc3nc(-c4cccc(Cl)c4)oc3C)CC2)c1` here?
The max activity was 12.6% (inactive).

Which max activity does the source give for `Cc1oc(-c2cccc(Cl)c2)nc1CN1CCN(C(=O)Nc2cccc(Cl)c2)CC1` here?
Its max activity is 10.8% [at 0.35 µM] (inactive).

Which max activity does the source give for `CCc1nc(OCC(=O)Nc2cc(C)ccc2C)c2ccccc2n1` here?
Its max activity is 10.4% [at 2.6 µM] (inactive).

With `Cc1ccc(CC(=O)N2CCC3(CC2)Nc2cc(F)ccc2-n2cccc23)cc1` as the compound, how does the max activity read?
The max activity was -4.79% [at 0.35 µM] (inactive).

Which max activity does the source give for `CC(C)NC(=O)N1CC[C@@H]2[C@@H](CO)N(C)c3ccc(-c4ccc(F)cc4)cc3[C@@H]21` here?
The max activity was 26.2% [at 5 µM] (inactive).

With `CC(C)NC(=O)N1CC[C@@H]2[C@H]1c1cc(-c3ccc(F)cc3)ccc1N(C)[C@H]2CO` as the compound, how does the max activity read?
The max activity was -31.5% (inactive).

With `COc1ccc2c(c1)NC1(CCN(C(=O)c3ccccc3F)CC1)c1cccn1-2` as the compound, how does the max activity read?
Its max activity is 8.8% [at 5 µM] (inactive).

Which max activity does the source give for `CN1c2ccc(C#Cc3cccnc3)cc2[C@@H]2[C@@H](CCN2C(=O)c2cccc(F)c2)[C@H]1CO` here?
Its max activity is 11.4% (inactive).

For `Fc1ccc(N2CCN(c3nc(-c4ccc(Cl)cc4)nc4ccccc34)CC2)cc1`, which max activity is on record?
The max activity was 8.24% (inactive).

With `CCCCC(=O)Nc1ccc(-c2nc(-c3ccc(C)cc3C)co2)cc1` as the compound, how does the max activity read?
Its max activity is 37.3% [at 10 µM] (inactive).

Which max activity does the source give for `Cc1ccc(S(=O)(=O)N2CCC3(CC2)NCCN=C3NCc2ccccc2F)c(C)c1` here?
Its max activity is -12.4% (inactive).

Which max activity does the source give for `O=S(=O)(c1cccs1)N1CCC2(CC1)NCCN=C2NCc1ccccc1Cl` here?
Its max activity is -8.05% [at 1.35 µM] (inactive).

For `O=C(NCCc1csc(-c2ccccc2)n1)[C@H]1CCCN1C(=O)Cc1ccc(F)cc1`, which max activity is on record?
Its max activity is -17.3% [at 0.16 µM] (inactive).

With `CCc1nc(OCC(=O)Nc2ccc(C)cc2C)c2ccccc2n1` as the compound, how does the max activity read?
Its max activity is 12.9% [at 10 µM] (inactive).

For `Cc1cc(C)cc(NC(=O)Nc2ccc(-c3nc(-c4ccccc4)co3)cc2)c1`, which max activity is on record?
The max activity was 19.9% [at 1.35 µM] (inactive).

With `Cc1ccc(-c2nc(Cn3nnc(-c4nc(-c5ccc(OC(C)C)cc5)no4)c3C)c(C)o2)cc1` as the compound, how does the max activity read?
Its max activity is 12.6% [at 0.16 µM] (inactive).

With `Cc1cc(C)cc(NC(=O)N2CCN(Cc3nc(-c4ccccc4C)oc3C)CC2)c1` as the compound, how does the max activity read?
The max activity was 8.24% [at 1.35 µM] (inactive).

With `Cc1ccc(Cl)cc1NC(=O)Nc1ccc(-c2nc(-c3ccccc3)co2)cc1` as the compound, how does the max activity read?
Its max activity is -20.1% [at 0.16 µM] (inactive).

With `Cc1ccc(-c2nc(Cn3nnc(-c4nc(-c5cccc(F)c5)no4)c3C)c(C)o2)cc1` as the compound, how does the max activity read?
The max activity was 3.99% (inactive).

With `Cc1ccc(C)c(-c2coc(-c3ccc(NC(=O)NCCc4ccccc4)cc3)n2)c1` as the compound, how does the max activity read?
The max activity was 29.4% (inactive).

With `OC[C@H]1[C@@H](c2ccc(C#Cc3ccccc3F)cc2)[C@@H]2CN(CC3CCOCC3)CCCCN12` as the compound, how does the max activity read?
Its max activity is 9.11% [at 1.2 µM] (inactive).

Which max activity does the source give for `C[C@H]1[C@H](NC(=O)/C(=N\OC(C)(C)C(=O)O)c2csc(N)n2)C(=O)N1S(=O)(=O)O` here?
Its max activity is 14% [at 21 µM] (inactive).

With `COc1ccc2c(c1)NC1(CCN(C(=O)Cc3ccccc3C)CC1)c1cccn1-2` as the compound, how does the max activity read?
Its max activity is -9.29% [at 0.16 µM] (inactive).

With `CCc1nc(OCC(=O)Nc2ccc(C)cc2Br)c2ccccc2n1` as the compound, how does the max activity read?
Its max activity is -11.9% [at 2.6 µM] (inactive).

For `COc1ccc(CCNc2nc(SCc3ccc(F)cc3)nc3ccccc23)cc1OC`, which max activity is on record?
The max activity was -14.5% [at 5 µM] (inactive).

For `CCOC(=O)C(=O)Nc1ccc(-c2nc(-c3ccccc3)co2)cc1`, which max activity is on record?
The max activity was 10.7% [at 5 µM] (inactive).

With `Cc1ccc(-c2nc(Cn3nnc(-c4nc(-c5cccc(Br)c5)no4)c3C)c(C)o2)cc1` as the compound, how does the max activity read?
The max activity was 7.23% [at 0.16 µM] (inactive).

For `CCOc1ccc(C(=O)N2CCC(C(=O)NCCc3csc(C)n3)CC2)cc1`, which max activity is on record?
Its max activity is 13.7% (inactive).

With `Cc1ccc(C)c(-c2coc(-c3ccc(NC(=O)Cc4cccs4)cc3)n2)c1` as the compound, how does the max activity read?
Its max activity is 19.4% (inactive).

Which max activity does the source give for `O=C(CC1N=C2c3ccccc3N=C(SCc3cc(=O)n4ccccc4n3)N2C1=O)NCc1ccc(F)cc1` (stereo unspecified) here?
Its max activity is 17.7% [at 2.6 µM] (inactive).

For `COc1ccc(CCC(=O)N2CCC3(CC2)Nc2cc(F)ccc2-n2cccc23)cc1`, which max activity is on record?
Its max activity is 14.7% [at 0.68 µM] (inactive).

Which max activity does the source give for `O=C(Nc1ccc(-c2nc(-c3cccc(Br)c3)co2)cc1)Nc1ccc2c(c1)OCCO2` here?
The max activity was 9.52% [at 0.16 µM] (inactive).

For `Cc1ccc(-c2nc(CN3CCN(C(=O)Nc4cccc(C)c4C)CC3)c(C)o2)cc1`, which max activity is on record?
Its max activity is 12.5% [at 10 µM] (inactive).

With `COc1ccc(-c2nc(NCc3ccccc3)c3ccccc3n2)cc1` as the compound, how does the max activity read?
Its max activity is 16.2% (inactive).

With `COc1ccc(-c2nc(NCCN(Cc3ccco3)C3CCCC3)c3ccccc3n2)cc1` as the compound, how does the max activity read?
Its max activity is -27.6% [at 2.6 µM] (inactive).

With `COc1ccc(-c2nc(NCCCc3ccccc3)c3ccccc3n2)cc1` as the compound, how does the max activity read?
The max activity was -17% [at 1.35 µM] (inactive).

With `COc1ccc(CNc2nc(-c3ccc(OC)cc3)nc3ccccc23)cc1` as the compound, how does the max activity read?
Its max activity is -17.8% [at 10 µM] (inactive).

For `CN(CCNc1nc(-c2ccc(Cl)cc2)nc2ccccc12)C1CCCCC1`, which max activity is on record?
Its max activity is -24.3% [at 2.6 µM] (inactive).

With `CCCCNc1nc(-c2ccc(OC)cc2)nc2ccccc12` as the compound, how does the max activity read?
Its max activity is 22.7% (inactive).

With `COc1ccc(-c2nc(NCCC(C)C)c3ccccc3n2)cc1` as the compound, how does the max activity read?
The max activity was -29.2% [at 0.68 µM] (inactive).

With `CCCNc1nc(-c2ccc(OC)cc2)nc2ccccc12` as the compound, how does the max activity read?
The max activity was -34.8% [at 0.35 µM] (inactive).
